Test results reported in PubChem BioAssay (NCATS).
“And” between values parts separate entries of the source, which are not always exact repeats. Equal values may be shown once. Records with an inconclusive call do not appear. The source made the active and inactive calls. Unless noted, calls follow the shape of the dose curve; as a rule, active = well fitted curve in the direction sought with a large enough effect; inconclusive = small, poorly fitted or top-dose-only effect, or another doubt; inactive = no such curve, though single readings can be large; an effect the other way counts as inactive or inconclusive.

Tests used:
[1] = qHTS assay for small molecule agonists of retinoid X receptor alpha signaling (AID 588544; calls by dose curve;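 as to activation: 0% = DMSO basal wells and 100% = reference agonist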); settings: HEK293T RXRa-UAS-bla, beta-lactamase reporter, 18 h; 530 nm emission
[2] = target: Retinoic acid receptor RXR-alpha (Homo sapiens) (UniProt P19793); assay: as above; settings: HEK293T RXRa-UAS-bla, beta-lactamase reporter, 18 h; series mostly up to 76.7 µM
[3] = target: Thyroid hormone receptor beta (Homo sapiens) (UniProt P10828); assay: qHTS assay for small molecule agonists of thyroid hormone receptor beta signaling (AID 588545; calls by dose curve;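 also: 0% = DMSO only and 100% = 10 nM T3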); settings: TR-UAS-bla GripTite HEK 293, beta-lactamase ratio, agonist mode, 18 h, percent of T3 response, DMSO as zero; series mostly up to 76.7 µM
Outline: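 TR-UAS-bla-GripTite HEK 293 cells in medium with 2% charcoal/dextran FBS, 0.1 mM NEAA and 1 mM sodium pyruvate were treated with titrated compounds for 18 hrs at 37 C. Beta-lactamase reporter was read with CCF4 dye (ex 405, em 460/530 nm); EC50 from Hill fits.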

[4] = target: Thyroid hormone receptor beta (Homo sapiens) (UniProt P10828); assay: qHTS assay for small molecule antagonists of thyroid hormone receptor beta signaling (AID 588547; active = well fitted inhibition curve with a large enough effect in the signal ratio, with a control signal flat, not every such curve was filed as active; the % refers to the signal ratio;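 also: cells stimulated with 0.4 nM T3 agonist during compound exposure; % is scaled to controls: 0 for no effect and ±100 for the full control effect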); settings: TR-UAS-bla HEK293, beta-lactamase ratio, antagonist mode, 18 h
Outline: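 Inhibition of T3-driven (0.4nM final) beta-lactamase reporter activity was measured over 0.59 nM to 92 uM compound after 18 h at 37 C. The cells were GripTite HEK293 TR-UAS-bla in charcoal/dextran-stripped serum, with CCF4 ratio read-out and IC50 from Hill fits.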

[5] = target: Voltage-gated inwardly rectifying potassium channel KCNH2 (Homo sapiens) (UniProt Q12809); assay: qHTS Assay for Small Molecule Inhibitors of the Human hERG Channel Activity (AID 588834); settings: U2OS BacMam hERG, FluxOR thallium flux fluorescence; series mostly up to 46.1 µM;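 also: lower thallium flux fluorescence means stronger hERG block; nearly all actives have a fitted effect of over 50% in size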; also: potency is read from the fitted curve at half-maximal effect
Outline: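 Measured: FluxOR fluorescence after thallium stimulation in U2OS cells transduced with hERG by baculovirus. Compounds pre-incubated around 10 min; medium Opti-MEM with 2% FCS. AC50 from Hill equation.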

[6] = target: Glutaminase kidney isoform, mitochondrial (Homo sapiens) (UniProt O94925); assay: qHTS for Inhibitors of Glutaminase (GLS): LOPAC Validation (AID 624146); settings: glutaminase enzyme activity inhibition; series mostly up to 46.1 µM;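 also: glutamate product detected by oxidase and peroxidase coupled Amplex red fluorescence gain; % is scaled to controls: 0 for no effect and ±100 for the full control effect; nearly all actives have a fitted effect of over 60% in size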
Outline: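 Read-out is an Amplex red fluorescence increase coupled through glutamate oxidase and HRP, measured before and after 30 min room-temperature incubation. hKGA is in 45 mM KH2PO4 (pH 8.2) with 0.02% Tween-20; glutamine added as 1mM solution.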

[7] = qHTS of Trypanosoma Brucei Inhibitors: LOPAC Validation (AID 624147); settings: purified enzyme assay, luminescence, 45 min; series mostly up to 57.5 µM; also: 0% is about no effect
Outline: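 Assay buffer: 50 mM TEA pH 7.2, 100 mM KCl, 10 mM MgCl2, 0.05% BSA, 0.01% Tween-20. Pyruvate kinase from T. brucei plus substrate met compound, then ADP (130 uM final). Luminescence was read post 45 min RT.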

[8] = target: Glucagon-like peptide 1 receptor (Homo sapiens) (UniProt P43220); assay: qHTS of GLP-1 Receptor Agonists: LOPAC Validation (AID 624148); settings: GLP-1R agonist cell assay; series mostly up to 46.1 µM;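 also: luminescence from a luciferase reporter switched on by cAMP; 0% is about no effect; higher luminescence signal means agonism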
Outline: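 Agonism scored as increased luciferase luminescence driven by cAMP in HEK293 clones carrying GLP-1R. Cells settled 12 hours, received compound for 4-6 hr at 37 deg C, 5% CO2, and were read after 12 min detection reagent at RT.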

[9] = qHTS of Nrf2 Activators: LOPAC Validation (AID 624149); settings: Nrf2/ARE reporter cell assay; series mostly up to 46.1 µM; also: 0% is about no effect
Outline: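 AREc32 cells carrying an ARE-driven firefly luciferase were grown overnight in OPTI-MEM with 5% FBS, then exposed to compounds for 24 hr at 37 deg C. Luciferase signal was read after 30 min with Steady-Glo at RT.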

[10] = HTS Assay for Allosteric Antagonists of the Human D2 Dopamine Receptor: Hit Validation in HTRF (AID 624455); settings: Cells stably expressing D1 dopamine receptor, inhibition mode; series mostly up to 46.1 µM;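 also: stable D1 dopamine receptor cell line scored for blocking the D1 response; % is scaled to controls: 0 for no effect and ±100 for the full control effect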
Outline: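 Hits were examined in an HTRF assay using cells stably expressing the D1 dopamine receptor, scoring inhibition of the D1-mediated response. The preceding primary screen tracked calcium flux after an EC80 dopamine addition in force-coupled, inducible Hek293 Trex D2 cells.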

[11] = qHTS assay for small molecule activators of the nuclear factor-kappa B (NF-kB) signaling pathway (AID 651749; active = well fitted activation curve with a large enough effect in the signal ratio; the % refers to the signal ratio; also: % of control where 0% means no effect); settings: NF-kB-bla ME-180 cells, beta-lactamase FRET ratio, 16 h; stronger effect = higher value
Outline: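 Stably transfected ME-180 line; NF-kB response element upstream of beta-lactamase. Treatment: compound or DMSO, 16 hr. Detection: fluorescent FRET substrate.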

[12] = qHTS assay for small molecule disruptors of the mitochondrial membrane potential - 5 hr assay (AID 651755; calls by dose curve; also: nearly all actives have a fitted effect of over 40% in size; also: potency is read from the fitted curve at half-maximal effect); settings: JC-1-type ratio dye; series mostly up to 92.2 µM
Outline: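 HepG2, 2,000 cells/well, overnight attach; cpd or DMSO 5 hr, 37C/5% CO2; Mito-MPS 30 min 37C; fluor 490/535 + 540/590 nm.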

[13] = qHTS assay for small molecule antagonists of retinoid X receptor alpha signaling (AID 588546; active = well fitted inhibition curve with a large enough effect in the signal ratio, with a control signal flat, not every such curve was filed as active; the % refers to the signal ratio;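 also: cells stimulated with 9-cis-retinoic acid as agonist; % is scaled to controls: 0 for no effect and ±100 for the full control effect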); settings: HEK293T RXRa-UAS-bla, beta-lactamase ratio, antagonist mode; measured here: W530 green channel, cytotoxicity proxy
Outline: (§1)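 Beta-lactamase reporter inhibition, read as CCF4 fluorescence ratio (ex 405, em 460/530 nm) after 2 h at RT. HEK293T UAS-bla cells, 2500/well, were stimulated with 9-cis-RA at 500 or 100 nM final alongside test compound for 18 h at 37 C.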

[14] = target: Retinoic acid receptor RXR-alpha (Homo sapiens) (UniProt P19793); assay: as above; settings: HEK293T RXRa-UAS-bla, beta-lactamase ratio, antagonist mode
Outline: as §1

[15] = qHTS assay for small molecule agonists of the antioxidant response element (ARE) signaling pathway (AID 651741; active = well fitted activation curve with a large enough effect in the signal ratio; the % refers to the signal ratio; also: potency is read from the fitted curve at half-maximal effect; as to activation: % of control where 0% means no effect); settings: HepG2 ARE-bla reporter, beta-lactamase FRET ratio, 16 h; series mostly up to 96 µM
Outline: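 Seeding 2,000 ARE-bla HepG2 cells per well preceded a 5 h incubation at 37 C/5% CO2 and a 16 h compound exposure at 37 C. Beta-lactamase reporter activity was then quantified by fluorescence after 2 h with LiveBLAzer B/G FRET substrate.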

[16] = qHTS assay for small molecule activators of the p53 signaling pathway (AID 651743; active = well fitted activation curve with a large enough effect in the signal ratio, not every such curve was filed as active; the % refers to the signal ratio; also: % of control where 0% means no effect); settings: HCT-116 p53RE-bla, beta-lactamase FRET ratio, 16 h; activation: stronger effect = higher value
Outline: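 Screen for p53 pathway agonists uses stably transfected p53RE-bla HCT-116 cells, 4,000 per well, treated 16 h at 37 C with compounds in DMSO.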

[17] = target: Luciferin 4-monooxygenase (Photinus pyralis) (UniProt P08659); assay: Biochemical firefly luciferase enzyme assay for NPC (AID 624030);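 also: purified P. pyralis luciferase at 10 nM with luciferin and ATP substrate; 0% = DMSO and -100% = full luciferase inhibition by PTC124 control; nearly all actives have a fitted effect of over 70% in size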; settings: purified P. pyralis luciferase, luminescence, 5 min; series mostly up to 58.6 µM
Outline: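 Direct inhibition of firefly luciferase enzyme (10 nM final, 50 mM Tris Acetate) assessed by luminescence within 5 minutes. Percent activity scaled between DMSO and PTC124 positive control, with concentration-effect curves classified by fit quality and response.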

[18] = S16 Schwann cell viability assay (CellTiter-Glo assay) (AID 624031); settings: S16 rat Schwann cells viability, 24 h; series mostly up to 57.5 µM;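 also: native untransfected S16 rat Schwann cells; cellular ATP luminescence as a viability measure; plate controls were DMSO-treated cells for no effect and cell-free wells for full effect; nearly all actives have a fitted effect of over 70% in size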
Outline: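 Concentration-effect curves come from CellTiter-Glo luminescence of S16 rat Schwann cells after 24 h compound exposure. Each reading was normalized to DMSO wells (0%) and wells without cells, and curves were ranked by r2 and response magnitude.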

[19] = S16 Schwann cell PMP22 intronic element firefly luciferase assay (AID 624032); settings: S16 rat Schwann cells, PMP22 element FLuc, 24 h; series mostly up to 57.5 µM; also: nearly all actives have a fitted effect of over 30% in size; also: potency is read from the fitted curve at half-maximal effect
Outline: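 Luciferase reporter of PMP22 intronic-element expression in stably transfected S16 rat Schwann cells, read by ONE-Glo luminescence after 24 h compound exposure at 37 C. Activity scaled between DMSO (0%) and positive-control PTC124; concentration-effect curves quality-classified.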

[20] = S16 Schwann cell PMP22 intronic element beta-lactamase assay (AID 624044; calls by dose curve; also: nearly all actives have a fitted effect of over 15% in size; also: potency is read from the fitted curve at half-maximal effect); settings: S16 rat Schwann cells, PMP22 element beta-lactamase FRET, 24 h; series mostly up to 38.3 µM
Outline: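 Rat S16 Schwann cells with beta-Lac driven by a PMP22 intronic element, compound-treated 24 h at 37 °C. LiveBLAzer FRET B/G read: 460 nm normalized to potassium clavulanate vs DMSO; 535 nm FRET as viability; concentration-effect curves classified.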

Chain of Voltage-gated inwardly rectifying potassium channel KCNH2 (Homo sapiens) (Q12809 whole entry, looked up): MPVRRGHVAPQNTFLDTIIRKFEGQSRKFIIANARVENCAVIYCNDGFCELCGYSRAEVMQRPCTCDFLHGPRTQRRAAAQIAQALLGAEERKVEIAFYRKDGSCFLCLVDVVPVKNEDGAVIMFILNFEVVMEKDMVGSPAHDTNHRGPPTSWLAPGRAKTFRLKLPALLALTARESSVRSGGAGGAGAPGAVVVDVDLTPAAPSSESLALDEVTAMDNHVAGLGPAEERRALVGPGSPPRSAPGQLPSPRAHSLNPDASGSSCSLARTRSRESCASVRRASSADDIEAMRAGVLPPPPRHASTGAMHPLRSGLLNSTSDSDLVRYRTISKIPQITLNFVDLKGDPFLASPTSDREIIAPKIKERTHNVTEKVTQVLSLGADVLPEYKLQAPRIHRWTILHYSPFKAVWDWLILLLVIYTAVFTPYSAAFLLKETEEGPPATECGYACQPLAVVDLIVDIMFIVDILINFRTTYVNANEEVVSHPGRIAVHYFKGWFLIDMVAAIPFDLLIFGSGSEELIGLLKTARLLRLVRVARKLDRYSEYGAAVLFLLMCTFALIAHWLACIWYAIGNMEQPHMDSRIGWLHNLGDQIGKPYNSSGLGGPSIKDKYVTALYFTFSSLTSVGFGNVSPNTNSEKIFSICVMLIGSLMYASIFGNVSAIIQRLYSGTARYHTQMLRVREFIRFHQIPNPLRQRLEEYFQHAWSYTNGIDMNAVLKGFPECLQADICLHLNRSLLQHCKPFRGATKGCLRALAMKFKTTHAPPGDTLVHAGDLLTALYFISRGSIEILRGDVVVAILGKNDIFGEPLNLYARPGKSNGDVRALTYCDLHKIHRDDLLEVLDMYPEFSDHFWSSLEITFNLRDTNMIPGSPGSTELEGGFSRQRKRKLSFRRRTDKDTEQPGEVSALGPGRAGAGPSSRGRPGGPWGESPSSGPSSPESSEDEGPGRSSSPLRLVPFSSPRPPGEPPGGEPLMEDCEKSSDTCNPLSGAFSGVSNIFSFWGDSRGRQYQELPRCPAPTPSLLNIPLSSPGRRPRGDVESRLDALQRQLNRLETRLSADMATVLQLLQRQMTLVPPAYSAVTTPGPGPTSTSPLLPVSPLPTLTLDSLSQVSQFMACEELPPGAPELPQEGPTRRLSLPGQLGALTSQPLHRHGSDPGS
Chain of Retinoic acid receptor RXR-alpha (Homo sapiens) (P19793 whole entry, looked up): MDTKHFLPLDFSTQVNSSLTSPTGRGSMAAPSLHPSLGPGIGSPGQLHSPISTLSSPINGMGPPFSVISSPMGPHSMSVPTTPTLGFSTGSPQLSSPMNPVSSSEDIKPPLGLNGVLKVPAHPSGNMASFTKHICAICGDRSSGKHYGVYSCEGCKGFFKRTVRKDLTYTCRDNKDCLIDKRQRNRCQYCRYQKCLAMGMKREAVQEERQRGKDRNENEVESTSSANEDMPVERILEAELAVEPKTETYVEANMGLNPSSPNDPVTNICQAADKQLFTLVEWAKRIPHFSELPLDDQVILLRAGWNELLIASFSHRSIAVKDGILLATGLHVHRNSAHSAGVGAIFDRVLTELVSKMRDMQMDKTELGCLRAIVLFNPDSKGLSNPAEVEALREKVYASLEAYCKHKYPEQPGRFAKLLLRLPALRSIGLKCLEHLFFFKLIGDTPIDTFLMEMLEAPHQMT
Chain of Thyroid hormone receptor beta (Homo sapiens) (P10828 whole entry, looked up): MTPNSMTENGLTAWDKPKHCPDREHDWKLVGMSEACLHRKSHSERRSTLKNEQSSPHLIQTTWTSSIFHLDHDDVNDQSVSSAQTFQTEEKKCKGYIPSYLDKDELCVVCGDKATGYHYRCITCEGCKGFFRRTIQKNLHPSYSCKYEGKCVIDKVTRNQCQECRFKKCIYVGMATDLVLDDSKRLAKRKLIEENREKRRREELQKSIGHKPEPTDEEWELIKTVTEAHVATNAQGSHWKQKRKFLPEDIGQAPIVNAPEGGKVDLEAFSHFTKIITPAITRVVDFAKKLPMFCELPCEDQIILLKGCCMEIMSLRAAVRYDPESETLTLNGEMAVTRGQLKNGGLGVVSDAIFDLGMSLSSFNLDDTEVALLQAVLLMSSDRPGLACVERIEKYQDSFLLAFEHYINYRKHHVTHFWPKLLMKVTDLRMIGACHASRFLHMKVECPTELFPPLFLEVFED
Chain of Luciferin 4-monooxygenase (Photinus pyralis) (P08659 whole entry, looked up): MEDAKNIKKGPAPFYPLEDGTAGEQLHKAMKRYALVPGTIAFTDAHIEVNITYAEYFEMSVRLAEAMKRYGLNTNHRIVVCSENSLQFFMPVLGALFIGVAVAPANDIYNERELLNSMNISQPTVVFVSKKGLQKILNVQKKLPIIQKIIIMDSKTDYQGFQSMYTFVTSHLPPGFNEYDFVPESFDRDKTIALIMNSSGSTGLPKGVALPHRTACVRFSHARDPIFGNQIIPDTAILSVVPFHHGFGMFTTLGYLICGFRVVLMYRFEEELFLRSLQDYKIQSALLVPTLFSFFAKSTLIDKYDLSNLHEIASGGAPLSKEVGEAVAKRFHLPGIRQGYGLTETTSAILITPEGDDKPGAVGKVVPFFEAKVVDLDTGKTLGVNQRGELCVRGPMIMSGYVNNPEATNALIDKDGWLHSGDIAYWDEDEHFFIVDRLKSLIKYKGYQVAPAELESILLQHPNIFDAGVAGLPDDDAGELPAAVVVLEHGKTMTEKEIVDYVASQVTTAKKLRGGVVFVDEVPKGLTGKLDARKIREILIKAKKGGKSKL
Chain of Glutaminase kidney isoform, mitochondrial (Homo sapiens) (O94925 whole entry, looked up, canonical isoform): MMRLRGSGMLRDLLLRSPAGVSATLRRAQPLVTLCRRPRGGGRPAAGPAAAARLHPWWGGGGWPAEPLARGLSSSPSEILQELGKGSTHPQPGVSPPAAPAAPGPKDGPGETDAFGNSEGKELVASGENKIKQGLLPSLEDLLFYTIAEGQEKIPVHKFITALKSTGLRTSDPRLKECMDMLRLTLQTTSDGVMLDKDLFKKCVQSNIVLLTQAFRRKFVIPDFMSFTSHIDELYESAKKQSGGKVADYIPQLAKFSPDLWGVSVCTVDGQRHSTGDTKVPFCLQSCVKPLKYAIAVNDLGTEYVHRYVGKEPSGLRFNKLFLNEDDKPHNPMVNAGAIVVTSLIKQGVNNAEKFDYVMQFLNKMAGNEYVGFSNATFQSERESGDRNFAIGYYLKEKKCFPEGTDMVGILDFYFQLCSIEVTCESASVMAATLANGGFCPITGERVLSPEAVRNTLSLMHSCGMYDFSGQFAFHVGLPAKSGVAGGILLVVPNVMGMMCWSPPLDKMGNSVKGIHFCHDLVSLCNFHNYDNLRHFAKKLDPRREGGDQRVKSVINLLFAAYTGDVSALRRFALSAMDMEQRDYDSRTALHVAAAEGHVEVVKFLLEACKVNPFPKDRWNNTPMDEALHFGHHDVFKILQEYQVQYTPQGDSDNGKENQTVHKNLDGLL
Chain of Glucagon-like peptide 1 receptor (Homo sapiens) (P43220 whole entry, looked up): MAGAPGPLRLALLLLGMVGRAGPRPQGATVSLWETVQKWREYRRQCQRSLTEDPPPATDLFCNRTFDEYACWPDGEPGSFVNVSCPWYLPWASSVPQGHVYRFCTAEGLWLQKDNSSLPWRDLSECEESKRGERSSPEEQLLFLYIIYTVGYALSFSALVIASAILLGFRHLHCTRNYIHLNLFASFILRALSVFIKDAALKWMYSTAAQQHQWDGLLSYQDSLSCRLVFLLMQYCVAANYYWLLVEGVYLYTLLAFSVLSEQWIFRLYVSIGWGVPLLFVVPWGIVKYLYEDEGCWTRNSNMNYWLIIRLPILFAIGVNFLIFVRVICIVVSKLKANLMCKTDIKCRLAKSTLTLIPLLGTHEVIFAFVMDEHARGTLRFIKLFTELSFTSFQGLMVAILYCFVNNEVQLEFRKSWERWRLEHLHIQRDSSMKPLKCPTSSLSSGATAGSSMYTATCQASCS

NNC(N)=O
inactive: Potency [2] | outcome [3] | activity change % (negative = inhibition) [4] -12% | Potency [5] | Potency [6] | Potency [7] | outcome [8] | Potency [9] | Potency [10] | activation [11] -0.594% | Potency [12]
-3.29%: max response [1]

O=C1C[C@@H]2OCC=C3CN4CC[C@]56c7ccccc7N1[C@H]5[C@H]2[C@H]3C[C@H]46
7.39%: max response [13]
inactive: outcome [3] | max response [14] -7.88% | activity change % (negative = inhibition) [4] 0.757% | Potency [15] | activation [16] -1.99% | activation [11] -1.87%
active: Potency [5] 14.1 µM

O=C(NCNC(=O)NC1C(=O)NC(=O)N1CO)NC1C(=O)NC(=O)N1CO (centres undefined)
-13%: max response [13]
0.0503%: max response [1]
inactive: Potency [2] | outcome [3] | max response [14] -8.07% | activity change % (negative = inhibition) [4] -0.544% | Potency [5] | Potency [17] | Potency [18] | Potency [19] | Potency [20] | Potency [15] | activation [16] -1.04%

O=C1C2CC=CCC2C(=O)N1SC(Cl)(Cl)Cl (centres undefined)
-2.91%: max response [13]
active: Potency [5] 25.1 µM and 28.2 µM | Potency [19] 12.8 µM | Potency [20] 22.4 µM | Potency [12] 23.7 µM and 33.5 µM
inactive: outcome [3] | max response [14] 15% | activation [16] -1.26% and 18.6% | activation [11] -2.11%

O=C1CCO1
-9.31%: max response [13]
inactive: Potency [2] | outcome [3] | max response [14] 14.1% | activity change % (negative = inhibition) [4] 16.1% | Potency [5] | Potency [17] | Potency [18] | Potency [19] | Potency [20] | activation [11] -0.561% | Potency [12]
-0.599%: max response [1]

COCC(C)N(C(=O)CCl)c1c(C)csc1C (centres undefined)
inactive: outcome [3] | Potency [5] | Potency [17] | Potency [18] | Potency [19] | activation [16] -0.528% | activation [11] -2.83%
active: Potency [15] 15.4 µM

CCCCCl
-8.74%: max response [13]
-0.522%: max response [1]
inactive: Potency [2] | outcome [3] | max response [14] 21% | Potency [5] | Potency [17] | Potency [18] | Potency [19] | Potency [20] | Potency [15] | activation [16] -4.24% | Potency [12]

CC(C)(C)c1cc(O)ccc1O
23.9% and 27.4%: max response [1]
10.2% and -11%: max response [13]
inactive: Potency [2] | outcome [3] | max response [14] 0.473% and -17.4% | Potency [5] | Potency [17] | Potency [18] | Potency [20] | activation [16] -3.68% and -3.53% and -5.7% | activation [11] -2.1% and -2.15% and -3.27% | Potency [12]
active: Potency [19] 7.21 µM and 28.7 µM
